In PubChem BioAssay (NCI) one finds growth data, which are given here for eight compounds.

Assay in all cases: NCI-60 one-dose screen, 48 h (100 = growth as untreated, 0 = no growth, -100 = all killed)
Holding throughout (conditions): 10 µM unless noted

The test system of test [1] is HCT-15 colon.
Test [2] concerns HT29 colon.
Test [3] has as its system SNB-75 CNS.
Test [4] deals with SNB-19 CNS.
Test [5] has as its system U251 CNS.
Test [6] concerns PC-3 prostate.
Test [7] relates to SK-MEL-5 melanoma.
Test [8] concerns UACC-62 melanoma.
The subject of test [9] is LOX IMVI melanoma.
Test [10] relates to SK-MEL-28 melanoma.
In test [11] the test system is SK-MEL-2 melanoma.
The test system of test [12] is EKVX NSCLC.
Test [13] concerns SN12C renal.
The subject of test [14] is UO-31 renal.
Test [15] concerns ACHN renal.
Test [16] has as its system A498 renal.
Test [17] has as its system CCRF-CEM leukemia.
Test [18] concerns MOLT-4 leukemia.
In test [19] the test system is SR leukemia.
For test [20], the system named is TK-10 renal.

About 83,000 compounds went through this panel and 20% of them were active in at least one assay; those are over-represented in the sample as a whole.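 In brief: 96-well plates, 48 h treatment, single concentration, percent growth endpoint.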 Values without a mark were called inactive. Activity calls are given as the source filed them. The calls were made as follows: active = growth percent below 10; inactive = the rest.

Take `O=C(Nc1ccc(N=Cc2ccccc2O)cc1)NC1C=c2ccccc2=CC1` (centres undefined): the growth was 100% in test [1]; 104% in test [2]; 86.3% in test [3]; 100% in test [4]; 93.2% in test [5]; 104% in test [6]. Further, the growth is 98.7% in test [7]; 92.7% in [8]; 105% in [9]; 99.8% in test [10]; 102% in test [11]; 106% in [12]. Moreover, the growth was 102% in [13]; 81.9% in test [14]; 102% in [15]; 83.5% in [16]; 81% in [17]; 93% in test [18]. Also, in test [19], the growth was 95.1%.
`C#CCN(CCCOc1ccc(Cl)cc1Cl)CCCSC(=O)CCCCCN1/C(=C\C=C2/CCCC(/C=C/C3=[N+](CCCCCC(=O)[O-])c4ccccc4C3(C)C)=C2Cl)C(C)(C)c2ccccc21`: the growth was 87.2% in test [1]; -26.7% (active) in test [2]; 42.4% in test [3]; 14.7% in [4]; -63.8% (active) in [5]; 20.9% in test [6]. Also, the growth in test [7] is -25.7% (active); in test [8], -25.8% (active); in test [9], -29.8% (active); in test [10] it was -9.83% (active); in [11], -29% (active); in test [12] it was 61.6%. The growth in [13] was 5.06% (active); in test [14], 94.9%; in test [15], 102%; in [16], 13%; in test [17], -1.58% (active); in test [18] it was -18.7% (active). Also, the growth in [19] was -16.2% (active).
As for `COc1ccc([C@H]2[C@@H](F)C(=O)N2c2cc(OC)c(OC)c(OC)c2)cc1F`, the growth is 13.6% in test [1]; 3.73% (active) in test [2]; 50.9% in test [3]; 34.1% in test [4]; 11.9% in test [5]; 23.1% in [6]. Also, the growth was -31.5% (active) in test [7]; 53.4% in test [8]; 24% in test [9]; 57.7% in test [10]; 58.8% in test [11]; 72.2% in test [12]. The growth in [13] is 33.3%; in test [14] it was 43.2%; in test [15], 32.7%; in test [16], -5.5% (active); in [18] it was 19.7%; in test [19] it was 13.3%.
With `Nc1c(C(=O)Nc2cccc3ccccc23)sc2nc3c(cc12)CCCCC3`, the growth in test [1] is 28.6%; in [2], 19.1%; in [3] it was 19.4%; in [4] it was 27.2%; in test [5], 16.8%; in test [6], 34.1%. For the same compound, the growth in test [7] was 37.1%; in test [8], 38%; in test [9], 38.4%; in [10] it was 71.7%; in [11], 50.5%; in test [12] it was 40.4%. For the same compound, the growth in test [13] was 43.4%; in test [14] it was 51.9%; in [15] it was 53.6%; in test [16] it was -1.52% (active); in test [17] it was 9.18% (active); in test [18], 15.9%. For the same compound, in test [19], the growth was 19.9%.
With `O=C1C(Cl)=C(NCCCN(CCCNC2=C(Cl)C(=O)c3ccccc3C2=O)C2=C(Cl)C(=O)c3ccccc3C2=O)C(=O)c2ccccc21`, the growth in [1] is 37.1%; in test [2] it was 12.4%; in [3], 104%; in test [4], 72.9%; in test [5] it was 37.4%; in [6], 47%. The growth in [7] is -59.1% (active); in test [8], 17.9%; in test [9] it was 10.8%; in [10] it was 71.7%; in [11] it was 79.4%; in test [12], 80%. Besides, the growth is 4.16% (active) in test [13]; 58.1% in test [14]; 74.6% in [15]; 100% in test [16]; 34.6% in [17]; 31.6% in [18]. In addition, the growth in test [19] is 2.55% (active).
As for `CCO/C=N/S(=O)(=O)c1cc2c(cc1Cl)NC=NS2(=O)=O`, the growth in [1] was 107%; in [2], 97.4%; in test [3], 106%; in [4], 103%; in test [5], 95.4%; in test [6] it was 92.3%. For the same compound, the growth in [7] is 102%; in test [8] it was 104%; in [9], 98.4%; in test [10], 120%; in test [11], 105%; in test [12] it was 103%. Besides, the growth was 104% in test [13]; 89.1% in test [14]; 112% in test [15]; 95.7% in test [17]; 109% in test [18]; 108% in [19].
As to `CN1CCN(CC#CCOC(=O)CNC(=O)[C@]23CCC(C)(C)C[C@H]2C2=CC[C@@H]4[C@@]5(C)CC[C@H](O)C(C)(C)[C@@H]5CC[C@@]4(C)[C@]2(C)CC3)CC1`, the growth in [1] was 77%; in test [2] it was 75.5%; in test [3] it was 80.9%; in test [4] it was 87.1%; in [5], 83.3%; in [6], 83.4%. The growth in test [7] was 88.6%; in test [8] it was 90.3%; in test [9] it was 81.3%; in test [10] it was 104%; in [11] it was 95.4%; in test [12], 89.1%. In addition, the growth in test [13] was 82.2%; in test [14], 63%; in test [15] it was 92.5%; in test [17], 85.6%; in [18], 70.7%; in test [19], 7.96% (active).
Turning to `COc1cc(/C=C/C(=O)/C=C/c2cc3ccc(Cl)cc3n(Cc3ccccc3)c2=O)ccc1O`, the growth in [1] is -46.1% (active); in test [2] it was -46.5% (active); in test [3] it was 63.3%; in test [4], 13.3%; in test [5] it was -64.7% (active); in [6], -2.36% (active). For the same compound, the growth in test [7] was -80.5% (active); in test [8] it was -56% (active); in test [9] it was -90% (active); in test [10], 3.48% (active); in test [11], -13.2% (active); in test [12], 8.91% (active). Besides, the growth was -18.4% (active) in test [13]; -88.9% (active) in [14]; 13.8% in [20]; -15.4% (active) in test [15]; 3.16% (active) in test [17]; 5.11% (active) in [18]. Moreover, the growth in [19] is 1.8% (active).
